Bioassay records: PubChem, Broad Institute
C diff growth – inhibitors of Clostridium difficile growth. Clostridium difficile clinical isolate growth, OD600, 24 h; active compounds read low. growth activity, negative = inhibition, % at 16 µg/mL (by protocol). 0.25% of 86,000 active. AID 1259249;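 active means mean growth activity at or below -80% and every replicate also at or below -80%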;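 further: 0% = DMSO wells and -100% = levofloxacin 16 µg/mL wells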
Pf Dd2 inh – inhibitors of Plasmodium falciparum Dd2 growth; P. falciparum Dd2 growth, SYBR Green, 72 h; active compounds read low; activity change, % at 10 µM; 2.3% of 94,000 active; in the data active means activity change below about -80%
* hit, by the source's call; . = not tested or not shown; ! = a repeat was not active. The list is not random: actives were taken first. Their share in the collection is about 2.4%.

SMILES | C diff growth | Pf Dd2 inh
C[C@@H]1CN([C@H](C)CO)C(=O)c2cc(NC(=O)Cc3ccccc3)ccc2O[C@@H](C)CCCCO[C@@H]1CN(C)S(=O)(=O)c1ccccc1 | . | -81*
Cc1noc(C)c1S(=O)(=O)Nc1ccc2c(c1)C(=O)N([C@H](C)CO)C[C@H](C)[C@H](CN(C)Cc1ccc(Cl)c(Cl)c1)OCCCC[C@@H](C)O2 | 0 | -28
C[C@@H]1CN([C@@H](C)CO)C(=O)c2cccc(NC(=O)Nc3cccc4ccccc34)c2O[C@@H]1CN(C)Cc1ccc(C(=O)Nc2ccccc2N)cc1 | 8 | -92*
CNC(=O)C[C@H]1CC[C@@H]2[C@H](COC[C@@H](O)CN2C(=O)Nc2ccc(Cl)c(Cl)c2)O1 | 0 | -8
COc1ccc(NC(=O)N2CC3(C2)CN(C(=O)C2CCC2)[C@@H](CO)c2c3c3ccc(OC)cc3n2C)cc1 | -9 | -29
CCNC(=O)C[C@H]1CC[C@@H]2[C@H](COC[C@@H](O)CN2C(=O)CC)O1 | . | 13
C[C@H](CO)N1C[C@H](C)[C@H](CN(C)Cc2ccc(C(F)(F)F)cc2)Oc2c(NC(=O)C3CCCCC3)cccc2C1=O | 16 | -30
CCCc1cn([C@H]2C[C@@H]3O[C@H](CO)CC[C@@H]3O[C@@H]2CCc2ccc(-c3ccc(OC)cc3)cc2)nn1 | 13 | -83*
COc1ccc(-c2ccc(C3[C@@H]4CN(Cc5ccccn5)C[C@H]3N4)cc2)cc1 (stereo not given in full) | -12 | -75
Cc1ccccc1-c1ccccc1[C@H]1[C@@H](C#N)N(C(=O)c2cccc(F)c2)[C@H]1CO | -5 | -67
O=C(NCC1CC1)[C@H]1[C@H](CO)[C@H]2Cn3c(cccc3=O)[C@@H]1N2C(=O)c1cccnc1 | -4 | 12
Cc1ccc(-c2ccc3c(c2)O[C@H](CN(C)Cc2ccncc2)[C@@H](C)CN([C@H](C)CO)S3(=O)=O)cc1 | 0 | -90*
COc1ccc2c3c([nH]c2c1)[C@@H](CO)N(Cc1ccccc1F)CC31CN(C(=O)C2CCOCC2)C1 | . | 32
C[C@@H]1CCCCO[C@H](CN(C)S(=O)(=O)c2ccc(Cl)cc2)[C@@H](C)CN([C@@H](C)CO)C(=O)c2cc(N(C)C)ccc2O1 | -4 | -38
COc1ccc(S(=O)(=O)N(C)C[C@@H]2OCc3ccccc3-c3c(n(C)c4ccccc34)C(=O)N([C@H](C)CO)C[C@@H]2C)cc1 | . | -83*
COc1ccc(S(=O)(=O)Nc2ccc3c(c2)C(=O)N([C@@H](C)CO)C[C@H](C)[C@H](CN(C)C(=O)NC2CCCCC2)OCCCC[C@@H](C)O3)cc1 | 17 | -88*
O=C(C[C@H]1CC[C@@H]2[C@H](COC[C@H](O)CN2C(=O)Nc2ccc(C(F)(F)F)cc2)O1)NC1Cc2ccccc2C1 | -100*! | -14
C[C@H](CO)N1C[C@H](C)[C@H](CN(C)Cc2ccc(-c3ccccc3)cc2)Oc2c(NC(=O)c3cnccn3)cccc2C1=O | 5 | -21
Cc1ccc(S(=O)(=O)N(C)C[C@@H]2Oc3ccc(NC(=O)CCCCCC(=O)Nc4ccccc4N)cc3CC(=O)N([C@@H](C)CO)C[C@H]2C)cc1 | -6 | -68
C[C@H](CO)N1C[C@H](C)[C@H](CN(C)C(=O)Nc2cc(F)ccc2F)Oc2cc(/C=C/c3ccccc3)ccc2S1(=O)=O | 1 | -88*
C[C@@H]1CN([C@H](C)CO)C(=O)c2cc(C#CCc3ccccc3)cnc2O[C@H]1CN(C)C(=O)C1CCCCC1 | 21 | -83*
COc1ccc2c3c(n(C)c2c1)[C@H](CO)NCC31CN(Cc2ccc(Cl)cc2)C1 | . | -9
C[C@@H]1CN([C@@H](C)CO)C(=O)Cc2cc(NC(=O)NC3CCCCC3)ccc2O[C@H]1CN(C)S(=O)(=O)c1ccc(F)cc1 | 0 | -43
COc1ccc(S(=O)(=O)N(C)C[C@H]2OCCCC[C@@H](C)Oc3ccc(NC(=O)Nc4cccc5ccccc45)cc3C(=O)N([C@H](C)CO)C[C@H]2C)cc1 | 4 | -82*
COc1ccc2c3c([nH]c2c1)[C@@H](CO)N(Cc1ccccc1F)CC31CN(C)C1 | -2 | -7
SMILES | C diff growth | Pf Dd2 inh
O=C(CCN1CCCCC1)NCC[C@H]1CC[C@H](NC(=O)Nc2ccc(Cl)cc2)[C@@H](CO)O1 | 2 | -11
C[C@H]1CN([C@@H](C)CO)C(=O)c2cc(NC(=O)Cc3cn(C)c4ccccc34)ccc2O[C@H]1CN(C)S(=O)(=O)c1cccs1 | . | -90*
C/C=C/c1ccc2c(c1)[C@H]1[C@H](CCN1S(=O)(=O)c1cccc(F)c1)[C@@H](CO)N2 | -4 | -93*
COc1ccc2c3c([nH]c2c1)[C@H](CO)N(C(=O)CN(C)C)CC31CN(CC2CCCC2)C1 | 1 | -77
CCS(=O)(=O)N[C@@H]1C=C[C@@H](CC(=O)NCc2ccc(F)cc2)O[C@H]1CO | . | -1
Cc1noc(C)c1S(=O)(=O)N(C)C[C@H]1OCCCC[C@H](C)Oc2ccc(NC(=O)Nc3ccccc3)cc2C(=O)N([C@H](C)CO)C[C@@H]1C | 5 | -4
C[C@@H]1CCCCO[C@@H](CN(C)S(=O)(=O)c2ccc(F)cc2)[C@H](C)CN([C@H](C)CO)C(=O)c2cc(NC(=O)NC3CCCCC3)ccc2O1 | 16 | -72
CCCNC(=O)C[C@@H]1C[C@@H]2c3cc(NC(=O)Nc4ccccc4)ccc3O[C@@H]2[C@H](CO)O1 | 1 | -24
COc1ccc2c3c(n(C)c2c1)[C@H](CO)N(Cc1ccc2c(c1)OCO2)CC31CCN(C(=O)C2CC2)CC1 | -1 | -60
CC(C)NC(=O)Nc1ccc2c(c1)C(=O)N([C@@H](C)CO)C[C@H](C)[C@@H](CN(C)S(C)(=O)=O)OCCCC[C@@H](C)O2 | . | 25
C[C@H](CO)N1C[C@H](C)[C@@H](CN(C)C(=O)Nc2cccc3ccccc23)OCCCC[C@H](C)Oc2ccc(NC(=O)C3CCCCC3)cc2C1=O | -14 | -75
C[C@@H]1CCCCO[C@H](CN(C)C(=O)CCCN(C)C)[C@@H](C)CN([C@@H](C)CO)C(=O)c2cc(N(C)C)ccc2O1 | -1 | .
O=C(C[C@@H]1CC[C@H](NC(=O)C2CCOCC2)[C@@H](CO)O1)Nc1ccc(-c2ccccc2)cc1 | -3 | -5
C[C@H]1CCCCO[C@H](CN(C)C(=O)C2CCCCC2)[C@@H](C)CN([C@@H](C)CO)C(=O)c2cc(NC(=O)Nc3ccccc3)ccc2O1 | -2 | -31
C[C@@H]1CN([C@@H](C)CO)C(=O)c2cc(NC(=O)c3ccccc3)ccc2O[C@@H](C)CCCCO[C@H]1CN(C)C(=O)Nc1cccc2ccccc12 | 0 | -81*
C[C@@H]1CN([C@@H](C)CO)C(=O)c2cccc(NC(=O)Nc3ccccc3)c2O[C@@H]1CN(C)C(=O)Nc1ccccc1 | -6 | -91*
COc1ccc(S(=O)(=O)Nc2ccc3c(c2)C(=O)N([C@H](C)CO)C[C@@H](C)[C@H](CN(C)Cc2ccc(Cl)c(Cl)c2)OCCCC[C@@H](C)O3)cc1 | . | -91*
OC[C@@H]1CC[C@@H]2O[C@H](CCc3ccc(-c4ccc(F)cc4)cc3)[C@H](n3cc(C4CC4)nn3)C[C@@H]2O1 | -9 | -78
O=C(C[C@H]1CC[C@@H]2[C@H](COC[C@H](O)CN2C(=O)Nc2ccc(C(F)(F)F)cc2)O1)NCC1CCCCC1 | -102*! | -45
C[C@@H]1CN([C@@H](C)CO)C(=O)c2c(c3ccccc3n2C)-c2ccccc2CO[C@@H]1CN(C)Cc1ccccc1C(F)(F)F | 18 | -87*
C[C@@H]1CN([C@H](C)CO)S(=O)(=O)c2ccc(-c3ccccc3)cc2O[C@@H]1CN(C)C(=O)c1ccccc1F | -6 | -14
C[C@H]1CCCCO[C@H](CN(C)C(=O)CCCN(C)C)[C@@H](C)CN([C@@H](C)CO)C(=O)c2cc(NS(=O)(=O)c3cccs3)ccc2O1 | 5 | 41
O=C(C[C@H]1CC[C@@H]2[C@H](COC[C@@H](O)CN2Cc2cc(F)ccc2F)O1)NCc1ccc(Cl)cc1 | 2 | -9
O=C(Nc1ccc(Cl)c(Cl)c1)N[C@@H]1CC[C@@H](CCn2cc(C3CCCCC3)nn2)O[C@H]1CO | -1 | -16
O=C(C[C@@H]1CC[C@H](NC(=O)c2ccncc2)[C@@H](CO)O1)NCCc1ccncc1 | 2 | 5
